Test [1] is described as follows: qHTS assay to identify small molecule agonists of the hypoxia (HIF-1) signaling pathway - cell viability counter screen (AID 1224844; calls by dose curve; further: nearly all actives have a fitted effect of over 50% in size; further: potency means the concentration at half of the fitted maximal effect). In short, it runs like this:
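HRE-bla ME-180 cells in medium with 0.5% dialyzed FBS were preincubated 5 hrs at 37C, exposed to compounds for 17 hrs, then viability was read as CellTiter-Glo luminescence after 30 min at room temperature, in the reporter wells.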
On the technique in general: In qHTS, concentration-response curves come from the screen itself.

A short description of test [2]: qHTS assay to identify small molecule agonists of the hypoxia (HIF-1) signaling pathway (AID 1224846; active means well fitted activation curve with a large enough effect in the signal ratio in the repeat runs, not every such curve was filed as active; the % refers to the signal ratio). Put shortly:
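HRE-bla ME-180 cells (beta-lactamase reporter under hypoxia response element) were plated at 2,000 cells/well in medium with 0.5% dialyzed FBS, rested 5 hrs, then given compounds in DMSO for 17 hrs at 37C, 5% CO2. Reporter induction was read with CCF4-AM FRET substrate.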

A short description of test [3]: qHTS assay to identify small molecule agonists of the estrogen related receptor (ERR) signaling pathway from Tox21 library (AID 1224849; calls by dose curve; further: nearly all actives have a fitted effect of over 15% in size). The note with it: ERR reporter cell line, ONE-Glo luciferase, 18 h. Put shortly:
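ERR reporter cell line (NTP) seeded, rested 6 h at 37 C/5% CO2, then pinned with Tox21 compounds in DMSO. After 18 h at 37 C, ONE-Glo luciferase luminescence was read following 30 min at room temperature.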

A short description of test [4]: qHTS RealTime-Glo MT Cell Viability Assay in HepG2 cells - 24 hour (AID 1224867). Further: nearly all actives have a fitted effect of over 50% in size. Further: potency means the concentration at half of the fitted maximal effect. Put shortly: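 Cells + NanoLuc/prosubstrate dispensed (600 cells/well) → 5 h at 37 C/5% CO2 → compounds in DMSO transferred → 40 h incubation at 37 C, luminescence read at 0, 8, 16, 24, 32, 40 h.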
Test [5] can be described thus: qHTS RealTime-Glo MT Cell Viability Assay in HEK293 cells - 32 hour (AID 1224868). Further: nearly all actives have a fitted effect of over 50% in size. Further: potency means the concentration at half of the fitted maximal effect. Put shortly:
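Tox21 10K qHTS, HEK293, 600 cells/well, RealTime-Glo reagent co-dispensed with cells; 5 h preincubation, compound by pintool, 37 C, luminescence at 0–40 h.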

Test [6] is described as follows: qHTS RealTime-Glo MT Cell Viability Assay in HepG2 cells - 40 hour (AID 1224870). Further: nearly all actives have a fitted effect of over 50% in size. In short, it runs like this:
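Real-time viability: cells seeded at 600 per well together with NanoLuc and cell-permeant prosubstrate, compounds added after 5 h incubation. Luminescence tracked at 0, 8, 16, 24, 32 and 40 h of exposure.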

Test [7] can be described thus: qHTS assay to identify small molecule agonists of H2AX - cell viability counter screen (AID 1224847; calls by dose curve; further: nearly all actives have a fitted effect of over 30% in size; further: potency means the concentration at half of the fitted maximal effect). In short, it runs like this: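 Counter-screen for viability: CellTiter-Glo ATP luminescence read after 3 h compound treatment (15-point titration, 0.76% DMSO final) of CHO-K1 cells at 37C, with 30 min room-temperature reagent incubation.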
The nature of test [8]: qHTS assay to identify small molecule antagonists of the estrogen related receptor (ERR) signaling pathway from Tox21 library (AID 1224848). Further: nearly all actives have a fitted effect of over 50% in size. Further: potency means the concentration at half of the fitted maximal effect. In short, it runs like this:
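Antagonist-mode screen of the Tox21 10K library in an NTP-provided ERR reporter cell line; 18 h compound exposure at 37 C, luminescence measured with ONE-Glo.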

The nature of test [9]: A CellTox Green Cytotoxicity Assay to monitor cytotoxicity in HEK293 cells - 0 hour (AID 1224869). Further: nearly all actives have a fitted effect of over 50% in size. In short, it runs like this:
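HEK293 cells premixed with CellTox Green dye were seeded at 600 cells/well and left 5 h at 37 C/5% CO2 before pin transfer of 23 nL compound in DMSO. Fluorescence from dye bound to dead-cell DNA was read during 40 h treatment.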

Each structure is given as a SMILES string. Several values for one entry are separate records, joined by “and”; a condition that tells them apart may be missing. Identical values can stand only once. Unmarked numbers belong to inactive results. Records with an inconclusive call do not appear. Activity calls are given as the source filed them. Unless noted, the call rests on the fitted dose curve; in most records, active means well fitted curve in the direction sought with a large enough effect in the repeat runs; inconclusive means weak or mixed curves; inactive means no such curve, though single readings can be large; an effect the other way counts as inactive or inconclusive.
On the % scale 0 is the no-effect control and ±100 the full control effect.

As to `Nc1ccc(Oc2ccc(Cl)cc2)cc1`, the Potency result in [1], in [2], in test [4] and in [6] was “inactive” throughout. In [3] (at 92.4 µM (top of the series)), the activity change, positive = activation was -19.3%. In addition, the Potency in [5] is 21.4 µM (active).
Turning to `O=c1oc2cc(O)ccc2c2oc3cc(O)ccc3c12`, the Potency result in test [1], in [7], in test [8], in test [4], in test [9] and in test [6] was “inactive” in each case.
On to `C#C[C@]1(O)CC[C@H]2[C@@H]3[C@H](C)CC4=C(CCC(=O)C4)[C@H]3CC[C@@]21C`, for which the Potency result in test [1], in [2], in test [4], in [5], in test [9] and in [6] was “inactive” in each case. The Potency in test [8] is 23.7 µM (active). Besides, the activity change, positive = activation in test [3] (at 42.5 µM (top of the series)) is -32.4%.
Take `CC(C)=CCC1=C(O)c2ccccc2C(=O)C1=O`: the Potency result in [1], in test [2], in [4], in test [9] and in test [6] was “inactive” each time. Moreover, the Potency in [8] was 1.92 µM (active). The activity change, positive = activation in [3] (at 92.4 µM (top of the series)) was -51.5%.
`CCCCN(CCCC)CC(O)c1cc(Cl)cc2c1-c1ccc(Cl)cc1/C2=C/c1ccc(Cl)cc1` (configuration not stated): the Potency result in [1], in [2] and in test [5] was “inactive” in each case. For the same compound, in test [3] (at 42.5 µM (top of the series)), the activity change, positive = activation was -23.2%.
In the case of `CNC(=O)c1ccccc1Sc1ccc2c(/C=C/c3ccccn3)n[nH]c2c1`, the Potency result in test [1], in [2], in test [4], in test [9] and in [6] was “inactive” throughout. Besides, the Potency in [5] was 9.52 µM (active).
For the compound `CCCCCCCCCCC[C@@H](C[C@@H]1OC(=O)[C@H]1CCCCCC)OC(=O)[C@H](CC(C)C)NC=O`, the Potency entry in [1], in [2], in test [4], in [9] and in [6] was “inactive” throughout. Also, the Potency in [5] is 9.52 µM (active).
As for `COc1cc(S(=O)(=O)O)c(C)cc1N=Nc1c(O)ccc2cc(S(=O)(=O)O)ccc12`, the Potency result in test [1], in test [2], in test [9] and in [6] was “inactive” each time. Moreover, in test [7], the Potency is 45 µM (active). In [3] (at 92.4 µM (top of the series)), the activity change, positive = activation is -21.5%.
On to `CCOC(=O)c1ccc(C2CCC(NC[C@H](O)COc3ccc(O)c(NS(C)(=O)=O)c3)CC2)cc1` (some centres not stated), for which the Potency entry in test [1], in test [2] and in test [9] was “inactive” throughout. Also, the Potency was 56.4 µM (active) in test [8] and 45.2 µM (active) in test [4]. Besides, the activity change, positive = activation in [3] (at 92.4 µM (top of the series)) is -46.8%.
For the compound `O=C(Nc1ccc2c(O)c(N=Nc3ccc(N=Nc4ccc(S(=O)(=O)O)cc4)cc3)c(S(=O)(=O)O)cc2c1)c1ccccc1`, the Potency entry in [1], in test [5] and in test [9] was “inactive” in each case. Besides, the Potency in test [7] was 50.5 µM (active). Moreover, the activity change, positive = activation in [3] (at 92.4 µM (top of the series)) is -30%.
For the compound `CC(=O)[C@H]1CC[C@H]2[C@@H]3CCC4=CC(=O)CC[C@]4(C)[C@H]3CC[C@]12C`, the Potency entry in [1], in [9] and in test [6] was “inactive” in each case. For the same compound, the Potency in test [7] is 100 µM (active) and 101 µM (active); in test [8], 13.6 µM (active) and 15.4 µM (active); in [5], 13.7 µM (active) and 17.4 µM (active). Moreover, the activity change, positive = activation in test [3] (at 92.4 µM (top of the series)) is -73.5% and -66.4%.
On to `Oc1c(I)cc(Cl)c2cccnc12`, for which the Potency entry in test [1], in test [7], in test [4], in [9] and in test [6] was “inactive” in each case. Besides, the Potency in test [8] is 19.3 µM (active) and 11.9 µM (active); in [5], 24.5 µM (active). Moreover, the figures for the activity change, positive = activation in test [3] (at 42.5 µM (top of the series)) and in test [3] (at 92.4 µM (top of the series)) were -30.5% and -54.8%, respectively.
Regarding `CC1=Nc2ccccc2C1(C)C`, the Potency result in test [1], in test [2], in test [8], in [4] and in test [6] was “inactive” each time. Further, the Potency in test [7] was 89.9 µM (active).
Take `O=S(=O)(O)c1ccc(Nc2nc(Nc3ccc(/C=C/c4ccc(Nc5nc(Nc6ccc(S(=O)(=O)O)cc6)nc(N(CCO)CCO)n5)cc4S(=O)(=O)O)c(S(=O)(=O)O)c3)nc(N(CCO)CCO)n2)cc1`: the Potency result in test [1], in test [7], in test [8], in [4] and in test [5] was “inactive” each time. In addition, the activity change, positive = activation in test [3] (at 42.5 µM (top of the series)) is 7.49%.
For the compound `Cc1ccc(O)c(N)c1`, in test [1], the Potency is 39 µM (active). For the same compound, the Potency entry in [7], in test [4] and in test [6] was “inactive” in each case.
In the case of `CC(C)CCOC(=O)/C=C/c1ccccc1`, the Potency result in test [1], in test [2], in test [7], in test [4], in [5] and in test [6] was “inactive” in each case.
`c1ccc(SSc2ccccc2)cc1`: the Potency entry in test [1], in test [2], in [7], in test [4], in [9] and in [6] was “inactive” throughout.
`O=S(=O)(O)c1ccc(N=Nc2c(O)ccc3ccccc23)cc1`: the Potency in test [1] was 12.3 µM (active). Moreover, the Potency result in test [2] and in test [9] was “inactive” each time.

Values taken from PubChem BioAssay (Tox21).
